According to PubChem BioAssay (NCI):
About 79,000 compounds went through this panel and 15% of them were active in at least one assay; those are over-represented in the sample as a whole. Values without a mark were called inactive. Activity calls are given as the source filed them. Cut-off read from the data, not from the text of the source: active = growth inhibition above about 70%; inactive = the rest.

What was measured:
[1] = NCI Yeast Anticancer Drug Screen. Data for the rad50 strain (AID 155);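 note: 0% = growth of vehicle-only cultures of the same strain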; conditions: S. cerevisiae rad50 strain growth inhibition; at 50.0 µM; active compounds read high
Outline: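 Genetically altered yeast (DNA repair pathway); compound treatment; growth inhibition vs vehicle ctrl.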

[2] = NCI Yeast Anticancer Drug Screen. Data for the mec2-1 strain (AID 157); conditions: S. cerevisiae mec2-1 strain, at 50.0 µM, active compounds read high
Outline: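 Yeast mec2-1 mutant treated with compound. Readout: growth inhibition vs vehicle controls.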

[3] = NCI Yeast Anticancer Drug Screen. Data for the sgs1 mgt1 strain (AID 161);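 note: 0% = growth of cultures given vehicle only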; conditions: S. cerevisiae sgs1 mgt1 strain, at 50.0 µM, active compounds read high
Outline: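 Inhibition of yeast growth, normalised to vehicle-treated controls, is reported for a strain bearing genetic alterations in DNA damage repair.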

[4] = NCI Yeast Anticancer Drug Screen. Data for the cln2 rad14 strain (AID 165);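 note: 0% = growth equal to vehicle treated cultures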; conditions: S. cerevisiae cln2 rad14 strain, at 50.0 µM, active compounds read high
Outline: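 cln2 rad14 yeast strain; compound exposure; growth inhibition read vs vehicle controls.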

[5] = NCI Yeast Anticancer Drug Screen. Data for the bub3 strain (AID 167); conditions: S. cerevisiae bub3 mutant strain, at 50.0 µM, active compounds read high
Outline: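 Yeast carrying a defined mutation is treated with each compound, and growth is compared with that of vehicle-exposed cells to give inhibition.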

[6] = NCI Yeast Anticancer Drug Screen. Data for the mlh1 rad18 strain (AID 175); conditions: S. cerevisiae mlh1 rad18 strain growth inhibition; at 50.0 µM; active compounds read high
Outline: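 Yeast w/ defined DNA-repair lesions; compound exposure; growth vs vehicle controls → % inhibition.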

Row | SMILES | growth inhibition [1] | growth inhibition [2] | growth inhibition [3] | growth inhibition [4] | growth inhibition [5] | growth inhibition [6]
1 | O=C(NNC(=O)c1cccc(F)c1)c1ccccc1 | -25.8% | -4.25% | -22.9% | -6.05% | -12.8% | 5.2%
2 | COc1ccc(N=Cc2ccc(OC(=O)c3ccccc3)c(OC)c2)cc1 | 2.15% | 0.5% | 0.55% | -0.8% | 13.3% | -23.5%
3 | Nc1ccccc1OCC(=O)Nc1c(N)ncnc1N | 0.4% | -6.35% | 6.85% | 2.95% | 5.9% | -3.8%
4 | COc1ccc(C2(C=O)CN(C)CN2)cc1 (stereo unspecified) | -7.2% | -3.95% | -14.7% | -21.2% | -13.8% | -7.2%
5 | Nc1nc(N)c(N=Nc2ccc(C(=O)O)c(O)c2)c(N)n1 | 5.5% | 3.5% | -0.7% | 12.8% | -11.9% | 13%
6 | COc1ccc(NS(=O)c2cccc(C)c2)cc1 (stereo unspecified) | -8.05% | -11.1% | -16.1% | -18.3% | -3.1% | 9.4%
7 | CCNC(=O)NCCN1CCOCC1 | -3.55% | -8% | -3.1% | -75% | 7.05% | -2%
8 | Cc1cc(C)nc(NC(=O)c2cc(C(=O)O)c(C(=O)Nc3cc(C)cc(C)n3)cc2C(=O)O)c1 | -20.3% | -3.1% | -18.8% | -27.6% | 3.25% | -23.9%
9 | Cc1c(C)n2c(=O)n(-c3ccccc3)c(=O)n2c1=O | -38% | -27.1% | -5.55% | -27.2% | -7.75% | -1.85%
10 | CCOC(=O)C(=CC(CC)CC)C(=O)OCC | 8.7% | -18.4% | -10.2% | -4.1% | -16.2% | -0.85%
11 | CC(=O)OCCOCNC(=S)N/N=C/c1ccccn1 | 24.2% | 26% | -8.35% | 6.7% | 12.6% | 45.6%
12 | CCOC(=O)C(C)(C)Oc1ccc2c(-c3ccccc3)cc(=O)oc2c1 | -9.15% | -8.4% | 0.15% | -13.1% | -19.8% | -25.6%
13 | O=C1C2CCCCC2C(=O)N1O (stereo unspecified) | 60.1% | -1.5% | 18.8% | 16.6% | 1.45% | 9.25%
14 | C=C1CCC1 | 1.05% | -11.5% | -14.7% | 10.6% | 6.05% | -3.35%
15 | N#C/C=C\c1ccc(C#N)cc1 | 28.1% | -1.5% | 20.3% | 6.85% | 25.1% | 19.9%
16 | Oc1cccc(O)c1 | 0.8% | -1% | -1.1% | -12.2% | 1.75% | 33.1%
17 | O=C(CCC(CCC(=O)c1ccccc1)[N+](=O)[O-])c1ccccc1 | 3.15% | -10.8% | 7.65% | 4.55% | 14.2% | 20.5%
18 | Cc1ccc(Nc2nc(=O)[nH]c(=O)[nH]2)cc1N | -11.7% | 1.65% | 20.3% | 11.7% | 27.1% | -54.5%
19 | Cc1nc2ccccc2c(Br)c1Br | 14.5% | 7.35% | 3.55% | 11.2% | -4.05% | 6.5%
20 | Cc1cccnc1C | 16.9% | -7.25% | -16.2% | 24.4% | 14.4% | 7.85%
21 | CCOC(=O)C(Cc1c[nH]c2ccccc12)NC(C)=O (stereo unspecified) | 22.2% | 28.6% | 23.6% | -9.9% | 41.9% | 19.2%

Row | SMILES | growth inhibition [1] | growth inhibition [2] | growth inhibition [3] | growth inhibition [4] | growth inhibition [5] | growth inhibition [6]
22 | COc1cc(CNc2nc3ccccc3n2Cc2ccccc2)cc(CN2CCOCC2)c1O | -4.4% | 15.7% | 3.7% | 33.3% | 9.55% | 7.55%
23 | NC(=O)C(CC(C(N)=O)C(N)=O)C(N)=O | 7.5% | 18.4% | -8.45% | -24.9% | 7.7% | -6.55%
24 | O=C(N/N=C\c1ccc2c(c1)CCC2)c1cccc2ccccc12 | -5.9% | 1.35% | -11.9% | -6.1% | 10.2% | -2.9%
25 | CON | -16.2% | -5.35% | 2.4% | -13.1% | 0.3% | -12.2%
26 | COCn1c(C)c(C)c2c(=O)oc(=O)[nH]c21 | -23.2% | 17.7% | -30.6% | -11.3% | 16.6% | -25.5%
27 | CC1OC(OC2CCc3c(O)c4c(c(O)c3C2)C(=O)c2ccccc2C4=O)CC(N)C1O (stereo unspecified) | 5.25% | 8.9% | 5.85% | 14.8% | -1.85% | -2.15%
28 | CSc1nc(N)c(NS(=O)(=O)c2ccc([N+](=O)[O-])cc2)c(=O)[nH]1 | 4.35% | -8.05% | 5.65% | -3.95% | 10.1% | 14.1%
29 | CN(C)CCCNc1nnc(NCCCN(C)C)c2[nH]cnc12 | -3.2% | -4.2% | 7.85% | -24.9% | 6.5% | -4.35%
30 | CCCCCCCCCCCCCCCCC1=C(C(=O)OC)NC(N)=NC1O (stereo unspecified) | 29% | 0.25% | -20.8% | -10.1% | 4.7% | 22.1%
31 | COc1cc(C2C(Cl)C(=O)N2NC(=O)c2ccc(NC(C)=O)cc2)cc(Br)c1O (stereo unspecified) | -0.25% | -14.8% | -9.6% | -24.9% | -7.9% | -30.9%
32 | c1cc(C2CCCCC2)ccc1C1CCCCC1 | -7.4% | -19.1% | -20.6% | -58.1% | -16.1% | -3.9%
33 | CN(C)/N=C1/CCC(C(F)(F)F)(C(F)(F)F)O1 | 40.1% | 31.6% | 41.5% | 28.9% | 5.1% | -18.4%
34 | O=c1c(-c2ccccc2)nc2ccccc2n1CC1CCCN2CCCC[C@H]12 (stereo partly specified) | 3.9% | -10% | 18.3% | -38.9% | 22.7% | 19.4%
35 | N#Cc1nc(CC(=O)c2ccc(Cl)c(Cl)c2)c(CC(=O)c2ccc(Cl)c(Cl)c2)nc1C#N | 12.1% | 10.4% | 9.2% | 31.4% | 27.6% | 20.2%
36 | CC(C)C1OCC=CCO1 | 7.65% | -6.7% | -13.2% | -9.85% | 13.7% | -3%
37 | COc1ccc2nc(NC(=O)Nc3ccc(Cc4ccc(NC(=O)Nc5nc6ccc(OC)cc6s5)cc4)cc3)sc2c1 | -14.4% | -19.6% | -10.3% | 10.3% | -8.65% | -12%
38 | Cn1c(=O)c2c(nc3n2C(CCl)CO3)n(C)c1=O (stereo unspecified) | 40.5% | 12.8% | 7.75% | 9.5% | 34% | 32.4%
39 | O=C(/C=C/c1ccc2c(c1)OCO2)NCc1ccco1 | 53.5% | 8.7% | -19.6% | -5.8% | -14.4% | -34.9%
40 | CC(O)c1cc2c(s1)C(=O)c1scc(C(C)O)c1C2=O (stereo unspecified) | 89.8% (active) | 93.1% (active) | 92% (active) | 90.8% (active) | 91.4% (active) | 90.8% (active)
41 | Cn1c([N+](=O)[O-])cnc1/C=C1\CCc2cc(OCCN3CCCC3)ccc2C1=O | 30.4% | 24.3% | 36.4% | 21.6% | -2% | 38.3%
